PubChem BioAssay (NCATS)
Inconclusive results are not listed. Entries that show only a call come without a potency. Calls of active or inactive are those of the source. Unless noted, calls come from the whole dose curve; as a rule, active = well fitted curve in the direction sought with a large enough effect; inconclusive = small, poorly fitted or top-dose-only effect, or another doubt; inactive = no such curve, though single readings can be large; an effect the other way counts as inactive or inconclusive.

System: not listed separately
Experiment: Primary redox qHTS assay for identification of artifact compounds. (AID 1845223)
Conditions: Amplex Red/HRP redox cycling with DTT, fluorescence; series mostly up to 53.8 µM
Outline: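 Amplex Red (25 uM) and HRP (250 mU/mL) in HBSS, with compounds for 15 min, then 250 uM DTT for 30 min, room temperature, dark. Fluorescence 525/598 nm read; normalized to DMSO and 10 uM DA3003; Hill fit.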

Row | SMILES | Potency
1 | CC(=O)Nc1ccc(C(=O)Nc2ccccc2N)cc1 | inactive
2 | CCOC(=O)CCC(=O)O[C@H]1[C@H](O[C@@H]2[C@@H](C)[C@H](O[C@H]3C[C@@](C)(OC)[C@@H](O)[C@H](C)O3)[C@@H](C)C(=O)O[C@H](CC)[C@@](C)(O)[C@H](O)[C@@H](C)C(=O)[C@H](C)CC2(C)O)O[C@H](C)C[C@@H]1N(C)C (some centres undefined) | inactive
3 | C=C(C(=O)O)C1CC2=C(C)C(=O)CC2C(C)CC1O (centres undefined) | inactive
4 | Cc1cc(CN)cc(C)c1NC(=O)c1ccc(-c2cc(Cl)ccc2Cl)o1 | inactive
5 | C=C1C(=O)O[C@@H]2C[C@@]3(C)CCC[C@H](C)C3=C[C@H]12 | inactive
6 | C=C1C(=O)O[C@@H]2[C@H]1[C@H](O)C[C@]1(C)[C@@H](O)CC=C(C)[C@@H]21 | inactive
7 | CC(C)c1ccc(NC(=O)C(c2ccccc2)N(C)C(=O)Cc2c[nH]c3ccccc23)cc1 (centres undefined) | inactive
8 | O=C(Nc1cccc(C(F)(F)F)c1)c1ccccc1NCc1ccncc1 | inactive
9 | Cc1cc(C)c(NC(=O)N(Cc2ccc3c(c2)Cc2ccccc2-3)C2CCCCCC2)c(C)c1 | inactive
10 | CN(Cc1ccc(C(=O)O)cc1)c1ccc(OCc2c(-c3c(Cl)cccc3Cl)noc2C2CC2)nc1C(F)(F)F | inactive
11 | Cn1nccc1Nc1nccc(-c2ccn([C@H](CO)c3ccc(Cl)c(F)c3)c(=O)c2)n1 | inactive
12 | C[N+]1(C)[C@@H]2CC[C@H]1CC(OC(=O)C(O)c1ccccc1)C2 (some centres undefined) | inactive
13 | CC1CCN(c2cc(NC(=O)c3ccccc3)ncn2)CC1 | inactive
14 | CCOc1ccc(-c2nc(-c3cccc4c3CCC4NCCO)no2)cc1OCC (centres undefined) | inactive
15 | CCC(=O)c1cc(-c2ccc(Cl)cc2)n(-c2ccc(S(N)(=O)=O)cc2)c1C | inactive
16 | COc1cccc(NC[C@@H](O)Cn2c3ccc(Br)cc3c3cc(Br)ccc32)c1 | inactive
17 | O=C(/C=C/n1cnc(-c2cc(C(F)(F)F)cc(C(F)(F)F)c2)n1)NNc1cnccn1 | inactive
18 | COc1cc(-c2cc(-c3cccc(O)c3)cnc2N)cc(OC)c1OC | inactive
19 | COc1c(N2CC3CCCNC3C2)c(F)cc2c(=O)c(C(=O)O)cn(C3CC3)c12 (centres undefined) | inactive
20 | COc1ccc(Cl)cc1[C@@]1(F)C(=O)Nc2cc(C(F)(F)F)ccc21 | inactive
21 | COc1ccc(-c2c(C)c(C(=O)NN3CCCCC3)nn2-c2ccc(Cl)cc2Cl)cc1 | inactive
22 | C[C@H](NC(=O)C(C)(C)Oc1ccc(C(F)(F)F)cn1)[C@@H](Cc1ccc(Cl)cc1)c1cccc(C#N)c1 | inactive

System: not listed separately
Experiment: qHTS drug screen for cell cycle checkpoint inhibitors in PARPi-resistant BRCA-mutant ovarian cancer cell lines. (AID 1963452; calls by dose curve)
Conditions: PEO1/OlaR viability, CellTiter-Glo luminescence, 96 h; stronger effect = lower value
Outline: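 PEO1, PEO4 and PEO1/OlaR ovarian cancer cells, 600 per well, exposed 96 h at 37C to a dilution series. Viability read by CellTiter-Glo luminescence, normalized to DMSO and empty wells; activity summarized as Z-AUC.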

Row | SMILES | Z-AUC
23 | CC(=O)Nc1ccc(C(=O)Nc2ccccc2N)cc1 | -0.302 (inactive)
24 | CCC(=O)Nc1cccc(Oc2nc(Nc3ccc(N4CCN(C)CC4)cc3OC)ncc2Cl)c1 | -0.15 (inactive)
25 | Cn1nccc1Nc1nccc(-c2ccn([C@H](CO)c3ccc(Cl)c(F)c3)c(=O)c2)n1 | -0.731 (inactive)
26 | COc1cc2nc(-c3cc(F)ccc3O)nc(N[C@@H]3CNC[C@H]3C(C)(C)O)c2cc1OC | -0.315 (inactive)

Same assay, conditions: PEO1/OlaR viability, CellTiter-Glo luminescence, 96 h; measured here: PEO1 parental Z-AUC; stronger effect = lower value

Row | SMILES | Z-AUC
27 | CC(=O)Nc1ccc(C(=O)Nc2ccccc2N)cc1 | -0.636
28 | CCC(=O)Nc1cccc(Oc2nc(Nc3ccc(N4CCN(C)CC4)cc3OC)ncc2Cl)c1 | 0.187
29 | Cn1nccc1Nc1nccc(-c2ccn([C@H](CO)c3ccc(Cl)c(F)c3)c(=O)c2)n1 | -0.241
30 | COc1cc2nc(-c3cc(F)ccc3O)nc(N[C@@H]3CNC[C@H]3C(C)(C)O)c2cc1OC | -0.378

Same assay, conditions: PEO1/OlaR viability, CellTiter-Glo luminescence, 96 h; measured here: PEO4 Z-AUC; stronger effect = lower value

Row | SMILES | Z-AUC
31 | CC(=O)Nc1ccc(C(=O)Nc2ccccc2N)cc1 | -0.146
32 | CCC(=O)Nc1cccc(Oc2nc(Nc3ccc(N4CCN(C)CC4)cc3OC)ncc2Cl)c1 | 0.383
33 | Cn1nccc1Nc1nccc(-c2ccn([C@H](CO)c3ccc(Cl)c(F)c3)c(=O)c2)n1 | -0.296
34 | COc1cc2nc(-c3cc(F)ccc3O)nc(N[C@@H]3CNC[C@H]3C(C)(C)O)c2cc1OC | -0.09

System: C33A
Experiment: Primary qHTS to identify gynecologic anti-cancer compounds using libraries of approved drugs and bioactive compounds (AID 1345084); note: nearly all actives have a fitted effect of over 55% in size
Conditions: Gynecologic cancer cell panel viability, ATPlite luminescence, 48 h; series mostly up to 57.5 µM
Outline: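 48 h compound exposure at 37 C, 5% CO2; five-point qHTS. ATPlite luminescence readout of cell ATP.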

Row | SMILES | Potency
35 | CC(=O)N1CCN([C@H]2CCN(C(=O)N(C)[C@H](C)c3cc(C(F)(F)F)cc(C(F)(F)F)c3)[C@@H](c3ccc(F)cc3C)C2)CC1 | inactive
36 | Nc1ccc(N)c([N+](=O)[O-])c1 | inactive
37 | C=C1C(=O)O[C@@H]2C[C@@H](C)[C@]34C[C@]5(C(=O)O[C@H]6CC(C)=C([C@H](C)CCCO)[C@H](OC(=O)C(C)CC)[C@H]65)[C@@H](C(C)=C3C[C@@H]12)[C@H]4OC(C)=O (some centres undefined) | inactive
38 | COc1ccccc1-c1c[nH]c2ncc(-c3cncc(C(=O)N(C)C)c3)cc12 | inactive
39 | Fc1ccccc1CNCc1ccc(-c2ccnc3[nH]ccc23)cc1 | inactive
40 | CCCCc1nc(C)c(CC(=S)N(C)C)c(=O)n1Cc1ccc(-c2ccccc2-c2nn[nH]n2)cc1 | inactive
41 | Clc1ccccc1CNCC1CCC(CNCc2ccccc2Cl)CC1 (centres undefined) | inactive
42 | CNc1nc(-c2ccc3c(N)n[nH]c3c2)cc(N2CC(C(=O)NC3CCCCC3)CCC2C)n1 (centres undefined) | inactive
43 | CC[C@H]1OC(=O)[C@H](C)[C@@H](O[C@H]2C[C@@](C)(OC)[C@@H](O)[C@H](C)O2)[C@H](C)[C@@H](O[C@@H]2O[C@H](C)C[C@H](N(C)C)[C@H]2O)[C@](C)(O)C[C@@H](C)/C(=N/OCOCCOC)[C@H](C)[C@@H](O)[C@]1(C)O | inactive
44 | C[C@@H](CN1CCC(n2c(=O)[nH]c3cc(Cl)ccc32)CC1)NC(=O)c1ccc2ccccc2c1 | inactive
45 | CC1=CC(=O)[C@@]2(C(C)C)C[C@@H]12 | inactive
46 | CN(C)CC(=O)Nc1ccc2[nH]c(=O)c3ccccc3c2c1 | inactive
47 | C=C1C(=O)O[C@@H]2/C=C(/C)CC3C=C(C[C@H](OC(=O)/C(C)=C\C)[C@@H]12)C(=O)O3 (some centres undefined) | inactive
48 | COc1ccc2c(c1)CN(C(=O)CCN1CCC(Cc3ccccc3)CC1)CCS2 | inactive
49 | COc1ccc(-c2nc(-c3cc(C(F)(F)F)cc(C(F)(F)F)c3)n(Cc3ccc(C(N)=O)cc3)c2-c2ccc(OC)cc2)cc1 | inactive
50 | CNc1cc(OC)c(C(=O)N[C@@H]2CCN(Cc3ccccc3)[C@@H]2C)cc1Cl | inactive
51 | CC(=O)Nc1ccc(C(=O)Nc2ccccc2N)cc1 | inactive
52 | CCOC(=O)CCC(=O)O[C@H]1[C@H](O[C@@H]2[C@@H](C)[C@H](O[C@H]3C[C@@](C)(OC)[C@@H](O)[C@H](C)O3)[C@@H](C)C(=O)O[C@H](CC)[C@@](C)(O)[C@H](O)[C@@H](C)C(=O)[C@H](C)CC2(C)O)O[C@H](C)C[C@@H]1N(C)C (some centres undefined) | inactive
53 | C=C(C(=O)O)C1CC2=C(C)C(=O)CC2C(C)CC1O (centres undefined) | inactive
54 | CCC(=O)Nc1cccc(Oc2nc(Nc3ccc(N4CCN(C)CC4)cc3OC)ncc2Cl)c1 | inactive

Row | SMILES | Potency
55 | Cc1cc(CN)cc(C)c1NC(=O)c1ccc(-c2cc(Cl)ccc2Cl)o1 | inactive
56 | C=C1C(=O)O[C@@H]2C[C@@]3(C)CCC[C@H](C)C3=C[C@H]12 | inactive
57 | C=C1C(=O)O[C@@H]2[C@H]1[C@H](O)C[C@]1(C)[C@@H](O)CC=C(C)[C@@H]21 | inactive
58 | CC(C)c1ccc(NC(=O)C(c2ccccc2)N(C)C(=O)Cc2c[nH]c3ccccc23)cc1 (centres undefined) | inactive
59 | O=C(Nc1cccc(C(F)(F)F)c1)c1ccccc1NCc1ccncc1 | inactive
60 | Cc1cc(C)c(NC(=O)N(Cc2ccc3c(c2)Cc2ccccc2-3)C2CCCCCC2)c(C)c1 | inactive
61 | CN(Cc1ccc(C(=O)O)cc1)c1ccc(OCc2c(-c3c(Cl)cccc3Cl)noc2C2CC2)nc1C(F)(F)F | inactive
62 | Cn1nccc1Nc1nccc(-c2ccn([C@H](CO)c3ccc(Cl)c(F)c3)c(=O)c2)n1 | inactive
63 | C[N+]1(C)[C@@H]2CC[C@H]1CC(OC(=O)C(O)c1ccccc1)C2 (some centres undefined) | inactive
64 | CC1CCN(c2cc(NC(=O)c3ccccc3)ncn2)CC1 | inactive
65 | CCOc1ccc(-c2nc(-c3cccc4c3CCC4NCCO)no2)cc1OCC (centres undefined) | inactive
66 | CCC(=O)c1cc(-c2ccc(Cl)cc2)n(-c2ccc(S(N)(=O)=O)cc2)c1C | inactive
67 | COc1cc2nc(-c3cc(F)ccc3O)nc(N[C@@H]3CNC[C@H]3C(C)(C)O)c2cc1OC | inactive
68 | COc1cccc(NC[C@@H](O)Cn2c3ccc(Br)cc3c3cc(Br)ccc32)c1 | inactive
69 | O=C(/C=C/n1cnc(-c2cc(C(F)(F)F)cc(C(F)(F)F)c2)n1)NNc1cnccn1 | inactive
70 | COc1cc(-c2cc(-c3cccc(O)c3)cnc2N)cc(OC)c1OC | inactive
71 | COc1c(N2CC3CCCNC3C2)c(F)cc2c(=O)c(C(=O)O)cn(C3CC3)c12 (centres undefined) | inactive
72 | COc1ccc(Cl)cc1[C@@]1(F)C(=O)Nc2cc(C(F)(F)F)ccc21 | inactive
73 | COc1ccc(-c2c(C)c(C(=O)NN3CCCCC3)nn2-c2ccc(Cl)cc2Cl)cc1 | inactive
74 | C[C@H](NC(=O)C(C)(C)Oc1ccc(C(F)(F)F)cn1)[C@@H](Cc1ccc(Cl)cc1)c1cccc(C#N)c1 | inactive
